The record followed here is ChEMBL document CHEMBL1961873, “Compounds: GSK PKIS; Assays: Nanosyn kinase panel” (2012).
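Also: each value is a mean percent inhibition of HIPK1.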

Sequence of Homeodomain-interacting protein kinase 1 (Homo sapiens) (Q86Z02 whole entry, looked up): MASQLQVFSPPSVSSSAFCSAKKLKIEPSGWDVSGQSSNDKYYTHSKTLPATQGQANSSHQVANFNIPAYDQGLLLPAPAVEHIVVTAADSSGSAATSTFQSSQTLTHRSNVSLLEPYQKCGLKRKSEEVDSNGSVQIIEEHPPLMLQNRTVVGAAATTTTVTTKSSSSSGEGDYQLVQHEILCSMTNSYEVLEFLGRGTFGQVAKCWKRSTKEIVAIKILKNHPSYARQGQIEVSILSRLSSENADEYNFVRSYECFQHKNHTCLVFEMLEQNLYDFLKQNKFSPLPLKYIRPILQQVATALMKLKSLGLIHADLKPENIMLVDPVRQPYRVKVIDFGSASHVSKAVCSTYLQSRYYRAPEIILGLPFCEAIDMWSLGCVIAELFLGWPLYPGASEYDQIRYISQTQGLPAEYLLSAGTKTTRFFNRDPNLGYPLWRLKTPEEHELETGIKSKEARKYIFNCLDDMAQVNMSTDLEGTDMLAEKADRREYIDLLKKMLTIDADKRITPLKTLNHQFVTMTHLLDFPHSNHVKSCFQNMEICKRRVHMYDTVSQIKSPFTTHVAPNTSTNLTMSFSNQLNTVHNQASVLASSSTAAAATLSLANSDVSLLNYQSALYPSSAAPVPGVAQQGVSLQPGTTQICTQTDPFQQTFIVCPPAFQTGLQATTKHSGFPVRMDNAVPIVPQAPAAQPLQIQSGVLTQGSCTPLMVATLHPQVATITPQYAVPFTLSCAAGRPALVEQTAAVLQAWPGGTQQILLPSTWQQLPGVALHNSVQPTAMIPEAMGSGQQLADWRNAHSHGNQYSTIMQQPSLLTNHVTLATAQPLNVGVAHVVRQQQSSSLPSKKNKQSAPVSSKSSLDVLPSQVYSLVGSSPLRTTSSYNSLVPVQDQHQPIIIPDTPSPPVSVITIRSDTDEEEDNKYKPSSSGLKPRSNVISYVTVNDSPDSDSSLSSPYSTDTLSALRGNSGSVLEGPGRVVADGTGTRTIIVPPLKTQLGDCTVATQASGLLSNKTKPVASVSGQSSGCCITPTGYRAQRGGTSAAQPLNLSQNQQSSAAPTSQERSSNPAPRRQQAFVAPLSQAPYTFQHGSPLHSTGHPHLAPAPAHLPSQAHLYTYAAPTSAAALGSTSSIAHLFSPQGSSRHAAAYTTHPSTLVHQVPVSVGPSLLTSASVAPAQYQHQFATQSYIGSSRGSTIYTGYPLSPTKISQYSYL

The assay has as its target Homeodomain-interacting protein kinase 1 (Homo sapiens) (UniProt Q86Z02). The note with it: at 0.1 µM.
On to `Cc1c2ccc(N(C)c3ccnc(Nc4cccc(S(N)(=O)=O)c4)n3)cc2nn1C`, for which the inhibition – broadly, the drop in the measured response relative to a control, in per cent – was -4.42%.

Regarding `N#Cc1cccc(Nc2ncc(-c3ccccc3)o2)c1`, the inhibition is 3.5%.

As for `CC1=C(C(=O)Nc2ccc3[nH]ncc3c2)C(c2ccc(F)cc2)N=C(c2ccc(C(F)(F)F)nc2)N1` (stereo unspecified), the inhibition turned out to be 0.16%.

As to `NS(=O)(=O)c1ccc(N/N=C2\C(=O)Nc3cccc(CCc4ccncc4)c32)cc1`, the inhibition was -0.6%.

On to `O=C(O[C@H]1CN[C@H](C#Cc2cc3ncnc(Nc4ccc5c(cnn5Cc5ccccc5)c4)c3s2)C1)N1CCOCC1`, for which the inhibition was -3.77%.

Turning to `CS(=O)(=O)Nc1ccc(-c2cc(-c3ccccc3)cc(C(N)=O)c2N)cc1`, the inhibition is -3.53%.

Consider `FC(F)(F)CNc1nccc(-c2cnn3ncccc23)n1`, for which the inhibition came out at 0.25%.

As to `CS(=O)(=O)CCNCc1ccc(-c2ccc3ncnc(Nc4ccc(OCc5ccccc5)cc4)c3c2)o1`, the inhibition was -0.23%.

For the compound `CN(C)CCNC(=O)Nc1ccc(N(C)c2ccnc(Nc3ccc(CS(C)(=O)=O)cc3)n2)cc1`, the inhibition amounted to 0.8%.

`NC(=O)c1ccc2c(-c3ccnc(NCCCO)n3)c(-c3ccc(F)cc3)nn2c1`: the inhibition worked out at 1.65%.

With `c1ccc(-c2n[nH]cc2-c2ccnc(-c3ccc(OCCn4ccnc4)cc3)c2)nc1`, the inhibition was -0.98%.

Regarding `c1cnn2ncc(-c3ccnc(NCCCN4CCOCC4)n3)c2c1`, the inhibition is -1.15%.

Regarding `CN1CCC(n2cnc(-c3ccc(F)cc3)c2-c2ccnc(NCCO)n2)CC1`, the inhibition amounted to 3.91%.

For the compound `COc1cc(N2CCN(C(C)C)CC2)ccc1Nc1nc(Nc2cccc3ncccc23)c2cc[nH]c2n1`, the inhibition was -1.1%.

`COc1ccc(Nc2ncc(-c3ccccc3)o2)cc1OC`: the inhibition stood at 8.4%.

In the case of `CC1=C(C(=O)Nc2ccc3[nH]nc(C)c3c2)C(c2ccc(C(F)(F)F)cc2)CC(=O)N1` (stereo unspecified), the inhibition stood at 3.11%.
